# ChEMBL document CHEMBL4513216, “Probing the Open Global Health Chemical Diversity Library for Multistage-Active Starting Points for Next-Generation Antimalarials” (ACS Infect Dis, 2020)
# In all, about 69,000 compounds went through this assay and about 8,600 (12%) showed an effect of 50% or more. The entries come from a sample that favours strong results as a whole.
# Tested on: Plasmodium berghei
# Test: Screen against P. berghei liver stage (PbLuc), transformed with Luciferase, at 10uM
# Format: functional, HepG2
# Conditions: tested at 10 uM
row,SMILES,INHIBITION [%]
1,CN(CCOc1ccc(C#N)cc1)CC1CCS(=O)(=O)C1 (stereo not drawn),22.6
2,COCCN1CCCC2(CCN(c3ccsc3)C2=O)C1 (stereo not drawn),39.2
3,CCN1CCC(NC(=O)CN2CCCC2Cn2cccn2)CC1 (stereo not drawn),19
4,COCC1CC2(CCN(Cc3ccoc3)CC2)CN1C(C)C (stereo not drawn),-1.26
5,Cc1sc2c(C3CCCNC3)nc(Nc3cccc(F)c3)n2c1C (stereo not drawn),36.5
6,CC(C)CNc1nnc(SC(C(=O)NCc2cccnc2)C(C)C)s1 (stereo not drawn),-11.3
7,CN(Cc1ccc(N(C)C)cc1)C(=O)CSc1ccc(Br)cc1,79.1
8,CCS(=O)(=O)N1CCC2(CCN(Cc3nccs3)CC2)CC1,26.5
9,COc1ccc(CN(Cc2ccccn2)Cc2cncn2C)cc1,23.9
10,CN(C)c1ncccc1CNS(=O)(=O)c1ccc(C(N)=O)cc1,-3.2
11,CC(c1ccncn1)N(C)Cc1cc(O)c2cc(F)ccc2n1 (stereo not drawn),28.3
12,Cc1noc(C2CCC3(CCN(C(=O)c4sccc4C)CC3)O2)n1 (stereo not drawn),-54.7
13,COc1cccc(S(=O)(=O)CCN2CCN(CCO)CC2)c1,8.24
14,CC(C)(C)c1nnc(CN2CCOC(Cn3cncn3)C2)o1 (stereo not drawn),40.3
15,CC(C)CS(=O)(=O)NC(=O)c1ccc2c(c1)ncn2C,-57.9
16,COCCNc1nc(C2CCCC2)nc2c1CCNCC2,-39.9
17,CC(Nc1nccc(CCC(F)(F)F)n1)c1nc(-c2ccccn2)no1 (stereo not drawn),21.2
18,CC(C)N1CCCC(Cc2cncc(Br)c2)CC1 (stereo not drawn),51.5
19,O=C(c1ccc[nH]1)N1CCC2(CCCN2Cc2cccnc2)CC1,4.02
20,O=C(c1cscn1)N1C[C@@H](Oc2cccnc2)[C@H]2OCCC[C@H]21,2.58

row,SMILES,INHIBITION [%]
1,CCc1nc(CN2CCCN(C(=O)c3cnc(C)cn3)CC2)cs1,10.733
2,Cc1noc(C)c1CN1CCc2ncnc(-c3ccccc3)c2CC1,53
3,CCc1nccn1CCNC1CCN(c2nc3ccc(Cl)cc3s2)CC1,78.1
4,CC(=O)Nc1ccc(SCC(=O)NCC2CCCO2)nn1 (stereo not drawn),-4.83
5,CC1=N[C@@]2(CC[C@@H]3CN(Cc4ccccc4F)C[C@@H]32)C(=O)N1C,19.8
6,CCCc1cc(C(=O)NCCC2=CCCCC2)[nH]n1,-73.5
7,CS(=O)(=O)NCC1CCCN(C(=O)Nc2ccccc2F)C1 (stereo not drawn),4.1
8,C(=C\c1ccccc1)/CNCC1CCc2nncn2C1 (stereo not drawn),17.1
9,CCc1nnc2n1CCN(C(=O)c1ccc3c(c1)nnn3C)C2,-8.66
10,CCOC(C)c1noc(CN2CCN(Cc3ccno3)CC2)n1 (stereo not drawn),33.4
11,CSc1ccc(S(=O)(=O)N2CCCCC2CCNC(C)=O)cc1 (stereo not drawn),11.8
12,OCCN(Cc1nc(-c2ccc3c(c2)OCO3)no1)Cc1cccs1,17.6
13,Cc1cc(C(=O)N2CCC3(C2)CN(c2ccsc2)C(=O)CN3C)[nH]n1 (stereo not drawn),46.2
14,CCN(CC)S(=O)(=O)NC1CCN(c2ccc(OC)cc2)CC1,12.8
15,CC(C)OCc1ccc(CNc2cncc(-n3cccn3)n2)cc1,80.6
16,Cc1cccc(COC[C@H]2CC[C@H]3[C@H](CCN3C(=O)CC3CC3)O2)n1,2.84
17,Cc1nn(C)c(C)c1NC(=O)Nc1cccnc1N1CCCC1,54.3
18,Cn1cnc2c(N3CCCC3)nc(C3CCNCC3)cc21,32.7
19,Cc1ccc2c(c1)C1(CCN(C(N)=O)CC1)CN2CC1CC1,44.8
20,Cc1cc(C)n(CC2CN(Cc3ccc4c(c3)OCCO4)CCO2)n1 (stereo not drawn),14.3

row,SMILES,INHIBITION [%]
1,Cn1ccnc1C1CCN(C(=O)COCC(F)(F)C(F)F)CC1,59.1
2,Cc1nnc(NC(=O)NCc2ccnc(N(C)C)c2)s1,-39.7
3,CN(C)c1cc(C(=O)NC2(c3cccc(F)c3)CCOCC2)ccn1,27.5
4,Cc1cc2ccccc2n1CCC(=O)N1CCC2(CC1)CNC(=O)C2,29.4
5,CCN1CCN(c2ccccc2NC(=O)NCc2ccon2)CC1,50.4
6,CC(C)c1ocnc1C(=O)NC1(c2cccc(F)c2)CCOCC1,60.3
7,Cc1ccccc1CC(C)(C)NC(=O)c1cccc(OCC(N)=O)c1,36.3
8,Cn1nc2c(cc1=O)CN(Cc1nc(-c3ccco3)no1)CC2,-7.31
9,COCCN(Cc1ccccc1)C(=O)c1cnn(C)c1C,81.5
10,CC(C)(CNC(=O)C1CCCN(C(N)=O)C1)c1cccc(Cl)c1 (stereo not drawn),21.5
11,CCC(C(=O)Nc1ccc2c(C)n[nH]c2c1)N1CCCC1=O (stereo not drawn),53.6
12,c1csc(CN2CCC3(CCOCC3COCC3CC3)CC2)n1 (stereo not drawn),-18.2
13,CCn1nc2c(cc1=O)CN(c1ncnc3sccc13)CC2,79.9
14,Cc1nc(CN2CCC3(CC2)C(=O)N(C)CCN3C)cs1,31.5
15,CC[C@H]1N(C)CCC[C@]12CCC(=O)N2Cc1ccncc1,43.2
16,O=C(O)[C@H]1OCC(=O)N(Cc2cccc(Cl)c2)[C@@H]1c1ccccc1,22
17,CNC(=O)C1CCN(c2ncc3c(n2)CCN3c2ccccc2)C1 (stereo not drawn),-105
18,O=C(c1ccc(S(=O)(=O)NCc2ccon2)cc1)N1CCNCC1,41.3
